Over roughly 33,000 sequences, “e-score” has its median near -0.053; the highest 2% begin near 0.38. Many of the other results were omitted from the sample, so the highest values are more common in it than they were.
target: T1, SIX1 homeodomain (reference allele) (human, UniProt Q15475 108-198); assay: universal protein binding microarray; Universal all-10-mer PBM (8x60K, AMADID 030236), 300 nM GST-tagged protein, Alexa Fluor 488 anti-GST; buffer, salt, pH and temperature not stated (as in Berger); high values mean tight binding; settings: protein: ivt; tags: N-terminal GST; dsDNA, one strand shown
T1 sequence: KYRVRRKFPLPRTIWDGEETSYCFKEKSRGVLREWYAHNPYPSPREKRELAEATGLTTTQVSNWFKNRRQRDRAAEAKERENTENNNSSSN
Procedure, shortened: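 GST-tagged homeodomains were made by in vitro transcription/translation and quantified by anti-GST western blot against a recombinant GST standard curve. They were applied in duplicate at 300 nM final concentration to universal 'all 10-mer' protein binding microarrays (8×60K format). Binding was quantified as 8-mer E-scores with the Universal PBM Analysis Suite.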

Sequence | binding signal [E-score]
AGAGTGAG | 0.172 ± 0.0561
TACCCCTA | 0.34 ± 0.00513
CAGGTGTC | 0.394 ± 0.0354
ACACCATG | 0.306 ± 0.0191
ACCCATCT | 0.204 ± 0.0603
CAATGATC | 0.31 ± 0.0312
CTTGGATA | 0.236 ± 0.024
AACCGGAT | 0.316 ± 0.00955
AACTACAC | 0.169 ± 0.006
ATCTGACC | 0.282 ± 0.0195
GTATCGAA | 0.43 ± 0.00911
GGGCTAGA | 0.209 ± 0.0223
ATTGAATA | 0.196 ± 0.0188
GGTATGTA | 0.2127 ± 0.00178
AGTATACC | 0.389 ± 0.0206
AGGTGTGA | 0.204 ± 0.0237
CTGATCTA | 0.2567 ± 0.000955
ATCGCTAG | 0.279 ± 0.0337
GCGATATA | 0.399 ± 0.0347
GATATTGA | 0.287 ± 0.088
GTATAAAC | 0.185 ± 0.0191
AACACCGA | 0.228 ± 0.0289
AGATAGTA | 0.24 ± 0.0305
GCTATCTA | 0.169 ± 0.00501
TCATGGGA | 0.153 ± 0.0225

Sequence | binding signal [E-score]
ATCCTGGG | 0.235 ± 0.00999
ACTATCAT | 0.3 ± 0.0715
GATGGGGA | 0.191 ± 0.049
CGACACTC | 0.177 ± 0.0347
CTAGTATA | 0.242 ± 0.0487
CTCAATAC | 0.259 ± 0.0252
GATTATTA | 0.209 ± 0.0336
CATATAGA | 0.183 ± 0.00672
AGGTATGG | 0.177 ± 0.0177
TGGTGACA | 0.156 ± 0.0327
CGATAGCA | 0.206 ± 0.0373
GAACAATA | 0.2 ± 0.0128
GATCCACC | 0.394 ± 0.0435
AATATTAA | 0.187 ± 0.0103
CAATACGA | 0.207 ± 0.026
AATCCCAC | 0.158 ± 0.00675
GATAATCC | 0.34 ± 0.0479
GCCATATA | 0.215 ± 0.0356
AGATCAGC | 0.273 ± 0.00331
ACTACGAT | 0.1669 ± 0.00123
ATTATGCG | 0.242 ± 0.0214
ATCCGCTA | 0.243 ± 0.0351
CCCGCGAG | 0.206 ± 0.0166
ATATTTGA | 0.173 ± 0.0606
TAAGTATA | 0.218 ± 0.0666

Sequence | binding signal [E-score]
GGGGATAC | 0.44 ± 0.0287
ATAAGGTA | 0.247 ± 0.0353
CTATGATC | 0.302 ± 0.0116
GATCCAAA | 0.207 ± 0.0442
GTGTGAGA | 0.245 ± 0.029
TATCTAAA | 0.301 ± 0.0245
ATATCTTC | 0.365 ± 0.0612
GCAGGATA | 0.329 ± 0.0306
CAGTATAC | 0.295 ± 0.0256
AATATGGT | 0.177 ± 0.105
CTAGATGC | 0.153 ± 0.0669
ATACCATA | 0.3938 ± 0.0037
ATATGGGA | 0.319 ± 0.00531
GATCCCAC | 0.379 ± 0.0379
GGTATGGA | 0.252 ± 0.0421
AAGGGTGA | 0.21 ± 0.0127
CCCCGTAG | 0.176 ± 0.139
ATCAACAG | 0.209 ± 0.0732
CCTGATCA | 0.306 ± 0.0156
CCGCTATC | 0.304 ± 0.0394
GTGATCAA | 0.236 ± 0.0408
AGTTGATA | 0.406 ± 0.0373
CGTATAAC | 0.204 ± 0.0505
AGGGGTAG | 0.214 ± 0.0325
CGGCGATC | 0.302 ± 0.0621

Sequence | binding signal [E-score]
CGAGGGGA | 0.164 ± 0.0583
CGCTATAC | 0.254 ± 0.0251
TATCGCCA | 0.36392 ± 0.000113
GGCTGATA | 0.422 ± 0.00103
GATCGATA | 0.408 ± 0.0108
GGGCGATA | 0.347 ± 0.0047
TATCCGCA | 0.4006 ± 0.00313
ATATACTC | 0.354 ± 0.0664
TCCATACA | 0.166 ± 0.0645
ACACCACT | 0.378 ± 0.0238
AGGTATCG | 0.4779 ± 0.00118
CTACCATA | 0.167 ± 0.0746
AGCTGATA | 0.357 ± 0.0301
CGGTAATA | 0.23 ± 0.0198
GGATGACC | 0.205 ± 0.0281
CAGTGATC | 0.382 ± 0.0157
AGTGAGAT | 0.306 ± 0.0146
CTGGAATC | 0.158 ± 0.0574
AGTATCCG | 0.396 ± 0.0105
ATCCCTGA | 0.272 ± 0.0262
GACACGTA | 0.211 ± 0.0335
GATCTTAC | 0.275 ± 0.0138
ATCAGTAC | 0.2244 ± 0.00203
GGATCAAA | 0.372 ± 0.0497
CATCCGAC | 0.209 ± 0.0838

Sequence | binding signal [E-score]
TACAAGTA | 0.162 ± 0.0274
GATCATAA | 0.306 ± 0.00493
AGCGCGAT | 0.166 ± 0.026
GTAACCCA | 0.169 ± 0.0635
ACGTATAA | 0.268 ± 0.0722
GATACCGA | 0.4164 ± 0.00268
TATCCGAA | 0.334 ± 0.0355
GGTACACC | 0.298 ± 0.064
AAGCCGAT | 0.211 ± 0.0118
ACTCGGAT | 0.38 ± 0.00767
AGTATCAA | 0.444 ± 0.0435
ATATCCGA | 0.429 ± 0.0108
ATCATGCA | 0.225 ± 0.0116
TATGATCA | 0.25 ± 0.0234
GAGATATC | 0.442 ± 0.0368
CTGTATCA | 0.418 ± 0.0231
GTATAGAC | 0.276 ± 0.00412
GATTACAC | 0.164 ± 0.0334
ATATACGG | 0.305 ± 0.00579
CTATTATC | 0.189 ± 0.0626
CTAACACC | 0.213 ± 0.0035
ATTGAGAC | 0.212 ± 0.0411
ATCATGTC | 0.295 ± 0.0201
GATATACA | 0.384 ± 0.0104
GATATACC | 0.4592 ± 0.00376

Sequence | binding signal [E-score]
ATACCGAA | 0.329 ± 0.0172
CATGTATC | 0.403 ± 0.00743
CGTTGATA | 0.334 ± 0.0658
GGGATCAC | 0.445 ± 0.0186
ATCGGCGA | 0.263 ± 0.0285
ATCCATGA | 0.273 ± 0.0349
CGGATCCA | 0.406 ± 0.0429
GCTACCCC | 0.158 ± 0.092
CGTGATCC | 0.41 ± 0.0121
ATCAGTTA | 0.182 ± 0.0174
TCCGATAA | 0.223 ± 0.0291
TAGTATCA | 0.457 ± 0.0196
TCACCCGA | 0.157 ± 0.0682
ATATGTCG | 0.272 ± 0.052
ACACCTGT | 0.277 ± 0.00124
CAGGATAG | 0.315 ± 0.00491
AAGAGTAT | 0.277 ± 0.117
CTCCGATC | 0.185 ± 0.0542
GAGGATAC | 0.403 ± 0.0104
ATATGACC | 0.189 ± 0.0241
AACGATCC | 0.333 ± 0.0104
CATAATCC | 0.3 ± 0.0272
ATACACCC | 0.391 ± 0.00614
ATATACCG | 0.393 ± 0.00521
ACACCAAA | 0.263 ± 0.0137

Sequence | binding signal [E-score]
GTGTCACA | 0.375 ± 0.0203
ATGGATCA | 0.383 ± 0.00801
ATCGCCTG | 0.206 ± 0.0204
CCCCGATA | 0.347 ± 0.00347
TATCATGA | 0.382 ± 0.0397
CATTAATA | 0.154 ± 0.0188
GCTGGATA | 0.324 ± 0.0373
AGTGACAC | 0.354 ± 0.0169
GATATGTA | 0.383 ± 0.0265
TACTCGGA | 0.162 ± 0.0415
GAGTATTA | 0.261 ± 0.103
AGGGTATC | 0.4907 ± 0.00122
CTATCACA | 0.311 ± 0.0251
ATCATATG | 0.281 ± 0.0284
TATCACAA | 0.385 ± 0.049
ATATACCC | 0.446 ± 0.0125
AGGATCCG | 0.308 ± 0.0272
CCATGATC | 0.293 ± 0.0102
GTGGGATA | 0.348 ± 0.0178
ATACTAGA | 0.218 ± 0.0317
AGATTAAT | 0.2 ± 0.0731
ATACCTGA | 0.3668 ± 0.00206

— PMC10668032, “Altered binding affinity of SIX1-Q177R correlates with enhanced WNT5A and WNT pathway effector expression in Wilms tumor”
